This note sets out measurements from ChEMBL document CHEMBL3433997, “St. Jude Leishmania screening dataset” (2016).

As a reminder, the inhibition is the change of the read-out against control, counted positive when it falls.

What all share (type): functional
In test [1] the target is Solute carrier family 2, facilitated glucose transporter member 1 (Homo sapiens) (UniProt P11166). In words: ST_JUDE_LEISH: Cytotoxicity at 2uM final concentration against transgenic Leishmania Mexicana promastigotes LmGLUT1 that are glucose transport deficient and complemented with the human glucose transporter GLUT1. Activity is measured by DNA content using SYBR green in vitro.

The target of test [2] is Hexose transporter 1 (Plasmodium falciparum) (UniProt O97467). In words: ST_JUDE_LEISH: Cytotoxicity at 2uM final concentration against transgenic Leishmania Mexicana promastigotes LmPfHT that are glucose transport deficient and complemented with the Plasmodium falciparum hexose transporter. Activity is measured by DNA content using SYBR green in vitro.
Test [3] addresses Glucose transporter (Leishmania mexicana) (UniProt O61059). Description: ST_JUDE_LEISH: Cytotoxicity at 2uM final concentration against transgenic Leishmania Mexicana promastigotes LmGT2 that are glucose transport deficient and complemented with the L. Mexicana glucose transporter 2. Activity is measured by DNA content using SYBR green in vitro.

SMILES strings stand for the structures. Values joined by “and” are separate entries in the source; they are usually repeats but may differ in a detail not shown here. Identical values can stand only once.

Sequence of Solute carrier family 2, facilitated glucose transporter member 1 (Homo sapiens) (P11166 whole entry): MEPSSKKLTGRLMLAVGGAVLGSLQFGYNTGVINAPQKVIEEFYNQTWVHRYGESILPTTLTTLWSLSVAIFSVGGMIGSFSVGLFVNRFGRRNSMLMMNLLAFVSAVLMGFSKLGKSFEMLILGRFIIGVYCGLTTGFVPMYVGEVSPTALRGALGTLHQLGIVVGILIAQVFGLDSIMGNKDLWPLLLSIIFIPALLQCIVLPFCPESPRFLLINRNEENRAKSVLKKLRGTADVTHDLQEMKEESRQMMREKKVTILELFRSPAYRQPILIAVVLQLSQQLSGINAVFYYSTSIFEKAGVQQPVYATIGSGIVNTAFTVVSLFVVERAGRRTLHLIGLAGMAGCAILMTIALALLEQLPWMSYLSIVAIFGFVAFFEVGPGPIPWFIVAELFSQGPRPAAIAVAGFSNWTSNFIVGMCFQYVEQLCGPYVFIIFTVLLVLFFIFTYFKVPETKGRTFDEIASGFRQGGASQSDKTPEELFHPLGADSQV

Consider `COc1ccc(NC(=O)N2CCN(CCCCCNC(=O)/C=C/c3ccc(C(F)(F)F)cc3)CC2)cc1Cl`, for which the inhibition came out at 2.21% in test [1], 1.82% in test [2] and 1.35% in test [3].

For `O=C(Nc1cccc(Oc2ccccc2)c1)N[C@H]1CCN(Cc2ccc(OCCCN3CCCCC3)cc2)C1`, the inhibition in test [1] was 3.58%; in test [2], 5.18%; in test [3], 6.98%.

Consider `C[C@H](Nc1c(Nc2ccc3[nH]ccc3c2)c(=O)c1=O)C1CCCCC1`, for which the inhibition in test [1] is -1.55%; in test [2], 0.15%; in test [3] it was -0.44%.

Turning to `COc1cccc(-c2ccc(NC(=O)C3CCCN(Cc4cccc(OC)c4O)C3)cc2)c1` (configuration not stated), the inhibition in test [1] is 3.21%; in test [2], 2.29%; in test [3] it was -0.64%.

Regarding `CC(CN1CCN(C)CC1)C(=O)Nc1ccc(-c2ccc(-c3nc4ccccc4[nH]3)cc2)cc1` (configuration not stated), the inhibition in test [1] amounted to 0.19%; in test [2], 3.04%; in test [3], 1.16%.

As for `COc1ccc2nccc([C@@H](O)CN3CCC(NC(=O)c4cc5c(F)cc(F)cc5[nH]4)CC3)c2n1`, the inhibition in test [1] came out at 87%; in test [2], 84.1%; in test [3] it was 85.4%.

For `ON=C1CCc2cc(-c3nc(-c4ccc(OCCN5CCCCC5)cc4)[nH]c3-c3ccncc3)ccc21`, the inhibition is -1.78% in test [1], -1.49% in test [2] and -1.7% in test [3].

Consider `c1ccc(Oc2ccc(Nc3ccnc4cc(-c5cccc(CN6CCOCC6)c5)ccc34)cc2)cc1`, for which the inhibition in test [1] is -0.77%; in test [2], 0.67%; in test [3], 1.46%.

Take `N=C(N)Nc1nc(-c2cccc(NC(=O)CCCCCCCON3C(N)=NC(N)=NC34CCCCC4)c2)cs1`: the inhibition in test [1] is 2.45%; in test [2], 4.13%; in test [3], 3.75%.

Turning to `COc1ccc(CCNCC(O)COc2nccc3c(S(=O)(=O)N4CCCNCC4)cccc23)cc1OC` (configuration not stated), the inhibition in test [1] is -1.57%; in test [2], -1.2%; in test [3], -2.89%.

Consider `Cc1c(CNCCCNc2nc3ccccc3[nH]2)sc(C(F)F)c1Br`, for which the inhibition turned out to be 3.07% in test [1], 0.8% in test [2] and 1.17% in test [3].

On to `Cc1cc(-c2cccc(CNC3CCCC3)c2)ccc1S(=O)(=O)NCCN1CCCC1`, for which the inhibition in test [1] was 5%; in test [2], 3.43%; in test [3], 6.24%.

In the case of `O=C(Nc1ccc(OC2CCN(Cc3ccc(F)cc3)CC2)c(Cl)c1)c1ccco1`, the inhibition in test [1] came to 1.06%; in test [2], 1.1%; in test [3], 3.28%.

On to `CN(C)c1ccc(/C=C2\S/C(=N\c3ccccc3)N(c3ccccc3)C2=O)cc1[N+](=O)[O-]`, for which the inhibition in test [1] is 2.12%; in test [2] it was 1.07%; in test [3] it was -0.79%.

With `CC(C)c1ccc(NC(=O)NC2CCN(CCCCCN(C)C(=O)/C=C/c3ccc(Cl)c(Cl)c3)C2)cc1` (configuration not stated), the inhibition is 5.33% in test [1], 7.26% in test [2] and 6.41% in test [3].

`C#CCN(Cc1ccc2[nH]c(N)nc(=O)c2c1)c1ccc(C(=O)N[C@@H](CCC(=O)O)C(=O)O)cc1`: the inhibition came out at 4.21% in test [1], 3.35% in test [2] and 3.66% in test [3].

Regarding `Cc1cnc(Nc2ccccc2)nc1N[C@@H](CCCN)C(=O)Nc1ccccc1`, the results for the inhibition in test [1], in test [2] and in test [3] were -1.01%, -0.2% and -0.3%, respectively.

For `N#Cc1ccc(-c2ccc(C(=O)NC3CCN(CCN4CCC(c5cn(CCOC6CCCCO6)c6ccccc56)CC4)CC3)cc2)cc1` (configuration not stated), the values for the inhibition in test [1], in test [2] and in test [3] were 14.4%, 6.81% and 21.2%, respectively.

Consider `COc1ccc(-c2ccc(CNCc3ccsc3)cc2)cc1S(=O)(=O)NCCN1CCCC1`, for which the inhibition was -0.99% in test [1], 0.23% in test [2] and -2.28% in test [3].

For `CCNC(=O)NC1CCN(Cc2c(-c3cccs3)nc3ccccc3c2C(=O)N[C@@H](C)C2CCCCC2)CC1`, the inhibition in test [1] is 2.27%; in test [2] it was 0.77%; in test [3], -0.86%.

Take `COC(=O)c1cc(/C(C)=N/Nc2nc3ccccc3[nH]2)ccc1O`: the inhibition in test [1] came to 4.85%; in test [2] it was 5.41%; in test [3], 1.77%.

`CCOC(=O)c1c(CN2CCCC2)n(-c2ccccc2)c2cc(Br)c(O)cc12`: the inhibition in test [1] was 17%; in test [2], 14%; in test [3] it was 16.7%.

As for `c1ccc(-c2[nH]c3ccccc3c2CN2CCC(N3CCCCC3)CC2)nc1`, the inhibition in test [1] was -2.72%; in test [2], -0.46%; in test [3] it was -1.64%.

As to `COc1ccc(C[C@H](N)C(=O)N[C@H]2[C@@H](O)[C@H](n3cnc4c(N(C)C)ncnc43)O[C@@H]2CO)cc1`, the inhibition in test [1] was 3.7% and 0.1%; in test [2], 1.9% and 3.79%; in test [3], 3.16% and 2.8%.

As to `CC(C)Cc1nc(N)nc(N)c1-c1ccc(Cl)cc1`, the inhibition in test [1] amounted to 6.51%; in test [2], 5.64%; in test [3] it was 5.17%.

As for `c1ccc2c3c(ccc2c1)Sc1c(ccc2ccccc12)N3`, the results for the inhibition in test [1], in test [2] and in test [3] were 6.27%, 5.61% and 5.33%, respectively.

With `Fc1ccccc1CNc1ncc(-c2ccsc2)c(-c2nccs2)n1`, the figures for the inhibition in test [1], in test [2] and in test [3] were -0.99%, 0.2% and -3%, respectively.

In the case of `CC(C)[C@H](NC(=O)c1ccc(O)c(-c2ccc(Cl)c(Cl)c2)c1)C(=O)NC1CCCCCC1`, the inhibition in test [1] was 0.48%; in test [2], 0.52%; in test [3], -4.76%.

With `CCOc1ccc(-c2nonc2NC(=O)c2cccc(Cl)c2)cc1OCC`, the results for the inhibition in test [1], in test [2] and in test [3] were 2.52%, 3.66% and -0.71%, respectively.

With `CCOC(=O)c1ccc(-c2cnoc2-c2cc(CC)c(OC)cc2O)o1`, the figures for the inhibition in test [1], in test [2] and in test [3] were -0.08%, 1.08% and 1.38%, respectively.

As for `Clc1ncccc1-c1nc(NCCC(c2ccccc2)c2ccccc2)no1`, the inhibition in test [1] was determined as 4.29%; in test [2], 2.24%; in test [3], 2.64%.

`Cc1cccc(C(=O)NCCCN2CCC(NC(=O)/C=C/c3ccc(Cl)c(Cl)c3)CC2)c1`: the inhibition in test [1] is 1.05%; in test [2] it was 0.15%; in test [3], 2.02%.

Take `COc1cccc2cc(C(=O)N[C@@H](CC(C)C)C(=O)N[C@H](/C=N/NC(=O)Cc3cccnc3)CCc3ccccc3)oc12`: the figures for the inhibition in test [1], in test [2] and in test [3] were 3.03%, 5.36% and 1.75%, respectively.

Consider `COc1ccc(CC(Cc2ccc(OC)cc2)NCC(O)c2cccc(Cl)c2)cc1` (configuration not stated), for which the inhibition was 2.03% in test [1], 0.72% in test [2] and 1.6% in test [3].
